Measured values taken from PubChem BioAssay (NCATS).
Where “and” joins values, the source holds several entries; their conditions need not be identical. Identical values can stand only once. Inconclusive results are not listed. Calls of active or inactive are those of the source. Unless noted, calls come from the whole dose curve; as a rule, active = well fitted curve in either direction with a large enough effect (not every such curve was filed as active); inconclusive = small, poorly fitted or top-dose-only effect, or another doubt; inactive = flat fitted curve, though single readings scatter.

Columns and labels:
[1] = target: Cytochrome P450 1A2 (Homo sapiens) (UniProt P05177); assay: p450-cyp1a2 (AID 410; calls by dose curve;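 note: -100% = full effect of reference inhibitor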)
Sequence of Cytochrome P450 1A2 (Homo sapiens) (P05177 whole entry, looked up): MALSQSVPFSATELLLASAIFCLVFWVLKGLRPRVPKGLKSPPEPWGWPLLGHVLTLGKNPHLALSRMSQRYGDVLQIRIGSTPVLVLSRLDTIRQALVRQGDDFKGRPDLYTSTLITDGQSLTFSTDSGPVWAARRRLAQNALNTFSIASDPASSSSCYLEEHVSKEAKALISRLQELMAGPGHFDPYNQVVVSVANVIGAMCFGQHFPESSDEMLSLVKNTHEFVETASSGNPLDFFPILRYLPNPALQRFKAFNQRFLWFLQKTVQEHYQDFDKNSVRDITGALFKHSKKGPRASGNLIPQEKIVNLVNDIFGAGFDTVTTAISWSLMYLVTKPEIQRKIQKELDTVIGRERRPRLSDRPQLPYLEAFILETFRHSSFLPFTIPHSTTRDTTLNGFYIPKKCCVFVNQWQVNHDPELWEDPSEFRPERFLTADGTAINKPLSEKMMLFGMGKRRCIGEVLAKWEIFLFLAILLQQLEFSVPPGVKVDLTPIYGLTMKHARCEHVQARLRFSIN
Method in brief: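 Inhibition was calculated relative to 57 uM furafylline (full inhibition). The reaction used human CYP1A2 at 20nM with Luciferin-ME at its Km, 100uM, driven by an NADPH-regenerating system for 60 min at room temperature.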

[2] = NFAT Signaling Pathway (AID 444); settings: Jurkat NFAT-bla M1, carbachol, beta-lactamase ratio, 5 h;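 note: carbachol stimulus at about its EC50 of 1 µM final; % is set by controls: 0 for no effect and ±100 for the full control effect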
Method in brief: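 Read-out: CCF4 FRET ratio (460 nm/530 nm) after 1 h RT dye loading, used for %activity and AC50 from titration series. Cells: Jurkat NFAT-β-lactamase/M1 line, treated with compound plus 1 uM carbachol for 5 h, 37 °C.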

[3] = Stat Signaling Pathway (AID 446); settings: ME-180 SIE beta-lactamase reporter, IL-6 stimulated, 5 h;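 note: ME-180 cervical cancer cells given 40 pM IL-6 alongside compound; SIE-controlled beta-lactamase reporter measured as 460/530 nm FRET emission ratio; % is set by controls: 0 for no effect and ±100 for the full control effect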
Method in brief: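 Screening format detects activators and inhibitors alike: ME-180 SIE-bla cells stimulated at 40 pM IL-6 for 5 hrs with compound, then dual-emission beta-lactamase read at 405 nm excitation.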

[4] = target: Mitogen-activated protein kinase 10 (Mus musculus) (UniProt Q61831); assay: JNK3 AlphaScreen Assay (AID 530);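 note: kinase came from lysate of stimulated human HepG2 cells; signal reports phosphorylation of biotinylated GST-cJun 1-79 at Ser73 with 10 µM ATP; % is set by controls: 0 for no effect and ±100 for the full control effect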
Method in brief: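 Room-temperature AlphaScreen kinase assay; pre-activated HepG2 lysate as JNK3 source, biotin-GST-cJun(1-79) substrate, 10 uM ATP, compound 15 min preincubation.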

[5] = target: 3',5'-cyclic-AMP phosphodiesterase 4B (Homo sapiens) (UniProt Q07343); assay: qHTS Assay for Inhibitors of PDE-IV (AID 607; active = well fitted activation curve with a large enough effect in the main read-out, with a control signal flat, not every such curve was filed as active; note: % of control where 0% means no effect)
Sequence of 3',5'-cyclic-AMP phosphodiesterase 4B (Homo sapiens) (Q07343 whole entry, looked up): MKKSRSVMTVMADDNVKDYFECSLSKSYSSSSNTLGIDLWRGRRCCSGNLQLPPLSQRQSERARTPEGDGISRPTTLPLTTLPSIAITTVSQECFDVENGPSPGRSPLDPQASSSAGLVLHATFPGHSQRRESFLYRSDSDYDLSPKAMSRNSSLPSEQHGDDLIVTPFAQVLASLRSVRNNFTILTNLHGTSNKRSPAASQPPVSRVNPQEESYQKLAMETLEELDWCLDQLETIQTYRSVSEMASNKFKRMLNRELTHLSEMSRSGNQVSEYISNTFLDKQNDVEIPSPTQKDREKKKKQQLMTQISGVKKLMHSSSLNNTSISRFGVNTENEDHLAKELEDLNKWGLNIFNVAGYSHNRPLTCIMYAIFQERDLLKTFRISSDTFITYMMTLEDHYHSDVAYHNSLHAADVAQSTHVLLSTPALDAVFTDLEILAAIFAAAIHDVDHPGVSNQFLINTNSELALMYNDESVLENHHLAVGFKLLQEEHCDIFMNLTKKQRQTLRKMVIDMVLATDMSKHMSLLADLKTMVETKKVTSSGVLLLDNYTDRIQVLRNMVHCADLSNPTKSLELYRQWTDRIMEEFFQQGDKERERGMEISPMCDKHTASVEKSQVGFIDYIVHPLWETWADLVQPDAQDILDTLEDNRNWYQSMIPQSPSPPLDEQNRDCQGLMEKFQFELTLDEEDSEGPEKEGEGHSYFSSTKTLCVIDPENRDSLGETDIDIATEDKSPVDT
Method in brief: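 The readout is membrane depolarisation from a cAMP-sensing CNG channel, detected with a potential dye at ex 535/em 590. Cells were HEK293-derived (endogenous PDE-IV) at 1000 cells/well, titrated up to 22.9 uM final.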

[6] = qHTS Assay for Lipid Storage Modulators (AID 1519; calls by dose curve); settings: Drosophila S3 cells, BODIPY lipid droplet/cell ratio, laser cytometry, cells loaded with oleic acid
Method in brief: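 Cells seeded at 5,000 per well were treated with compounds over a concentration series and loaded with oleic acid (400 uM, as added). Lipid droplet fluorescence (488 nm excitation, 500-530 nm channel) was read by laser-scanning cytometry and normalized to 20 uM Triacsin C.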

[7] = target: Ubiquitin carboxyl-terminal hydrolase 1 (Homo sapiens) (UniProt O94782); assay: Inhibitors of USP1/UAF1: Pilot qHTS (AID 504865; active = well fitted curve in the direction sought with a large enough effect; an effect the other way counts as inactive or inconclusive; note: nearly all actives have a fitted effect of over 35% in size; note: potency is the fitted concentration of half-maximal effect)
Sequence of Ubiquitin carboxyl-terminal hydrolase 1 (Homo sapiens) (O94782 whole entry, looked up): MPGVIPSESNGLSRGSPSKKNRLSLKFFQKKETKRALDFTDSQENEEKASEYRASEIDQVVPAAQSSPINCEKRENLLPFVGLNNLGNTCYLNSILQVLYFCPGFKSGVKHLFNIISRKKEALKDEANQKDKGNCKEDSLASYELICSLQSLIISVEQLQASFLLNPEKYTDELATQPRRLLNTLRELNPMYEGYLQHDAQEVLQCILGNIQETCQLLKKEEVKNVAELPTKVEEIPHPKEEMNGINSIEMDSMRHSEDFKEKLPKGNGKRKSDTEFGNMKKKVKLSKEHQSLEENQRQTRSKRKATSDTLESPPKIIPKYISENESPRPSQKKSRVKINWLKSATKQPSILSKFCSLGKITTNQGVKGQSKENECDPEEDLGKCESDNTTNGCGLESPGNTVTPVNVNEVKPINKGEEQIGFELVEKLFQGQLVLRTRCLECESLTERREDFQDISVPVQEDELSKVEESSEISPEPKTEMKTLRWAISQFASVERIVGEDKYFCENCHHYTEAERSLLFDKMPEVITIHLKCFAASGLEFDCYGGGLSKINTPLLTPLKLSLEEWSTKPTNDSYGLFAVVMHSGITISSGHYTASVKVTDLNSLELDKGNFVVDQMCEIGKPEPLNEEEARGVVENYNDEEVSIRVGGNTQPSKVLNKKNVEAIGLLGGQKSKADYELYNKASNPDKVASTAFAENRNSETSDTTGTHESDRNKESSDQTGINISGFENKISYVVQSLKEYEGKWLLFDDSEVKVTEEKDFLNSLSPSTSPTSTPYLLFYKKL
Method in brief: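 Deubiquitinase activity followed as kinetic rhodamine fluorescence release from 150 nM Ub-Rho. 1 nM USP1/UAF1 with compound, after 15 min room-temperature preincubation, in HEPES pH 7.8 buffer containing TCEP, EDTA, BSA and Tween-20.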

[8] = AP1 Signaling Pathway (AID 357); settings: ME-180 (cervical carcinoma) AP-1-bla reporter, EGF-induced, beta-lactamase ratio, 5 h; at 7.69 µM (top of the series) unless noted; note: % is set by controls: 0 for no effect and ±100 for the full control effect
Method in brief: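 AP-1-bla ME-180 cells with beta-lactamase reporter under AP-1 response element, stimulated with EC50 EGF; compounds titrated, 5 hours at 37 degrees Celsius. CCF4 read at 460/530 nm ratio; positive and negative modulators judged by AC50.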

[9] = target: Glucocorticoid receptor (Homo sapiens) (UniProt P04150); assay: GR-EFC Redistribution (AID 451; calls by dose curve; note: potency is the fitted concentration of half-maximal effect); settings: CHO-K1 GR-EFC translocation, beta-gal luminescence, 2 h
Sequence of Glucocorticoid receptor (Homo sapiens) (P04150 whole entry, looked up, the tested form may be a part): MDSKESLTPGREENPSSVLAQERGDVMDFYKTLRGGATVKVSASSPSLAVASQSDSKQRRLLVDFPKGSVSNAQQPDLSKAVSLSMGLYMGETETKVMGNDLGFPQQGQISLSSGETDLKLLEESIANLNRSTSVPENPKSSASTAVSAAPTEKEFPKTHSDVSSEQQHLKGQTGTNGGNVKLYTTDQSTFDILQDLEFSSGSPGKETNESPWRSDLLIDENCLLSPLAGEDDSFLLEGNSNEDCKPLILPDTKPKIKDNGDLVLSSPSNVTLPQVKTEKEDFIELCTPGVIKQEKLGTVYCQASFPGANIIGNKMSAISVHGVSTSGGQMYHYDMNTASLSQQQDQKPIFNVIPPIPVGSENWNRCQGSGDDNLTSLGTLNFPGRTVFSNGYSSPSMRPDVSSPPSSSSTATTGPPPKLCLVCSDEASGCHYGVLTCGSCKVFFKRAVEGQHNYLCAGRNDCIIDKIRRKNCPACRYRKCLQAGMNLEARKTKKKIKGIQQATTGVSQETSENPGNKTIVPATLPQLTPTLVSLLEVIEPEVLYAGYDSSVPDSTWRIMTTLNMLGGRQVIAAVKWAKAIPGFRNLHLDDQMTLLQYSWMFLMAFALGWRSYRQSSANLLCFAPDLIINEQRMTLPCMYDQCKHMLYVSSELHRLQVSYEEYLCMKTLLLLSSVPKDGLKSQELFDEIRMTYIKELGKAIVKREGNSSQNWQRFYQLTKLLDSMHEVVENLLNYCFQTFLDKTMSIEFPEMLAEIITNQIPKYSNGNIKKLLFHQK
Method in brief: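 Translocation of GR-ED fusion to nuclear EA restores b-gal, read by luminescence after 1 h room-temperature detection. Engineered CHO-K1 biosensor cells, 1,000/well, exposed 2 h at 37 C to titrations up to 46 uM final.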

[10] = target: Glucocorticoid receptor (Homo sapiens) (UniProt P04150); assay: GR-GFP Redistribution (AID 450;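 active = compounds whose dose series gives a full or clear partial fitted curve of increased nuclear translocation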; note: potency is the fitted concentration of half-maximal effect); settings: U2OS GR-GFP nuclear translocation, laser cytometry, 2 h
[11] = target: ATP-dependent 6-phosphofructokinase (Trypanosoma brucei brucei) (UniProt O15648); assay: qHTS Assay to Find Inhibitors of T. brucei phosphofructokinase: hit validation (AID 492961; active = well fitted curve in the direction sought with a large enough effect; an effect the other way counts as inactive or inconclusive)
Sequence of ATP-dependent 6-phosphofructokinase (Trypanosoma brucei brucei) (O15648 whole entry, looked up): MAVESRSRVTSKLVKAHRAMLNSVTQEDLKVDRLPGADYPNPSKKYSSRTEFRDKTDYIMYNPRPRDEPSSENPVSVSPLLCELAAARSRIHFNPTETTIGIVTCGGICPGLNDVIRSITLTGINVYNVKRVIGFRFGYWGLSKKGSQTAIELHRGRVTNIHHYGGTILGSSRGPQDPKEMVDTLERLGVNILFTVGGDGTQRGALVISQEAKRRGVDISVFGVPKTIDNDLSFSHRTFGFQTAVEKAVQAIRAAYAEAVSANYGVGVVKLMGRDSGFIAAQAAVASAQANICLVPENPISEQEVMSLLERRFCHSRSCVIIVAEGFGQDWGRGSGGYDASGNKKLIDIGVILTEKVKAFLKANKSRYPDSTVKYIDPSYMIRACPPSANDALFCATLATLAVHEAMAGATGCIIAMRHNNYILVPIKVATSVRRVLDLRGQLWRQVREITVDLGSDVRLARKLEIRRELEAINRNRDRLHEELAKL
Method in brief: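 In this biochemical qHTS validation, titrated compounds were tested against 1.25 nM PFK with 0.1 mM ATP and 0.5 mM F6P. Percent activity came from controls lacking or containing enzyme.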

[12] = target: Luciferin 4-monooxygenase (Photinus pyralis) (UniProt P08659); assay: Biochemical firefly luciferase enzyme assay for NPC (AID 624030; active = well fitted curve in the direction sought with a large enough effect; an effect the other way counts as inactive or inconclusive;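 note: purified P. pyralis luciferase at 10 nM with luciferin and ATP substrate; 0% = DMSO and -100% = full luciferase inhibition by PTC124 control; nearly all actives have a fitted effect of over 70% in size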)
Sequence of Luciferin 4-monooxygenase (Photinus pyralis) (P08659 whole entry, looked up): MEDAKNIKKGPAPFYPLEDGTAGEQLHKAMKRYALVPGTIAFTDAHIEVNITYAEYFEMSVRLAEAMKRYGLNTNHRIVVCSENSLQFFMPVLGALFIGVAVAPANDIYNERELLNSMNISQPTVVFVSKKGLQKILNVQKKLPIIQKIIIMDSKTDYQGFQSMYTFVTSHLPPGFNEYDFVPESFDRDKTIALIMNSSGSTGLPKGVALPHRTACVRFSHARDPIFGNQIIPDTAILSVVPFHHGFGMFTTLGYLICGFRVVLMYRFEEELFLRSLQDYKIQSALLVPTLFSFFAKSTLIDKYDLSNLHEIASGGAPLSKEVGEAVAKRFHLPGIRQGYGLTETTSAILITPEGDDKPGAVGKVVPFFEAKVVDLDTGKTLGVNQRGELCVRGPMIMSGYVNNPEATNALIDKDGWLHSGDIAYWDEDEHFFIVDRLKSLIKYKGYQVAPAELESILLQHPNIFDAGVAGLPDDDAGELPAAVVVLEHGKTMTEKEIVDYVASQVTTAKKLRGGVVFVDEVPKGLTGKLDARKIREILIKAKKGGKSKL
Method in brief: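 Direct inhibition of firefly luciferase enzyme (10 nM final, 50 mM Tris Acetate) assessed by luminescence within 5 minutes. Percent activity scaled between DMSO and PTC124 positive control, with concentration-effect curves classified by fit quality and response.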

[13] = qHTS profiling for inhibitors of Plasmodium falciparum proliferation (AID 504749; active = well fitted curve in the direction sought with a large enough effect; an effect the other way counts as inactive or inconclusive;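 note: 0% = DMSO vehicle and full inhibition = artemisinin control; nearly all actives have a fitted effect of over 60% in size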); settings: P. falciparum in erythrocytes, SYBR Green DNA, 72 h, at 12.8 µM (top of the series)
Method in brief: (§1)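 Three-day growth assay of blood-stage parasites in erythrocytes (0.3% parasitemia, 2.5% hematocrit) at 37 C, 5% CO2, quantified by SYBR Green DNA staining after overnight detergent lysis.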

AS120 = assay: as above; settings: P. falciparum in erythrocytes, SYBR Green DNA, 72 h; series mostly up to 28.7 µM
Method in brief: as §1

CP238 = assay: as above; settings: P. falciparum in erythrocytes, SYBR Green DNA, 72 h; series mostly up to 12.8 µM
Method in brief: as §1

CP250 = assay: as above; settings: P. falciparum in erythrocytes, SYBR Green DNA, 72 h; series mostly up to 12.8 µM
Method in brief: as §1

CP262 = assay: as above; settings: P. falciparum in erythrocytes, SYBR Green DNA, 72 h; series mostly up to 12.8 µM
Method in brief: as §1

CP265 = assay: as above; settings: P. falciparum in erythrocytes, SYBR Green DNA, 72 h; series mostly up to 12.8 µM
Method in brief: as §1

FAB9 = assay: as above; settings: P. falciparum in erythrocytes, SYBR Green DNA, 72 h; series mostly up to 12.8 µM
Method in brief: as §1

[14] = target: alpha-glucosidase (Oryza sativa, rice) (UniProt Q653V4); assay: Counterscreen for Glucocerebrosidase Inhibitors: qHTS Assay for Rice alpha-Glucosidase at pH 5.0 (AID 997; active = well fitted curve in the direction sought with a large enough effect; an effect the other way counts as inactive or inconclusive;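 note: 0% = full activity with enzyme and -100% = basal without enzyme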)
Method in brief: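 Rice alpha-glucosidase (4 nM final) with 400 uM 4-methylumbelliferyl-alpha-D-glucopyranoside in citrate buffer pH 5.0, 20 min at room temperature, stopped at pH 10; fluorescence 365/440 nm, compounds 0.7 nM–77 uM, AC50 from Hill fits.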

[15] = measured here: cell count channel max response
[16] = measured here: lipid channel max response
[17] = at 7.69 µM (top of the series) unless noted

C[C@@]12CCC(=O)C=C1CC[C@@H]1[C@@H]2[C@H](O)C[C@]2(C)[C@@H]1CC[C@]2(O)C(=O)CO
-11.2%: max response [6, 15]
inactive: Potency [1] | activity change, negative = inhibition ([2]; at 17.2 µM (top of the series)) -9.51% | activity change, negative = inhibition ([2]; at 38 µM (top of the series)) -0.823% | activity, negative = inhibition ([3]; at 17.2 µM (top of the series)) -0.993% | activity, negative = inhibition ([3]; at 38 µM (top of the series)) -22.1% | Potency [4] | Potency [5] | activity change, negative = inhibition ([6]; at 25.7 µM (top of the series)) -5.23% | Potency [7]
-16.6%: max response [6, 16]

CC(C)NC(=O)N1CCC2(CC1)CCN(C(=O)c1cnccn1)CC2
17.7%: max response [6, 16]
inactive: activity change, negative = inhibition [8] -0.14% | Potency [1] | activity change, negative = inhibition [2, 17] 7.26% | activity, negative = inhibition [3, 17] -2.84% | Potency [9] > 46 µM | Potency [4] | Potency [5] | activity change, negative = inhibition ([6]; at 57.5 µM (top of the series)) 0.356%
15.3%: max response [6, 15]

CN[C@@H]1[C@H](O[C@@H]2O[C@H](CO)[C@@H](N)[C@H](O)[C@@H]2O)O[C@H]2C[C@@H](N)[C@@H](O[C@H]3[C@@H](O)[C@H](O)[C@H](N)C[C@@H]3N)O[C@H]2[C@H]1O
inactive: activity change, negative = inhibition [8] 3.97% [at 17.2 µM] | Potency [1] | activity change, negative = inhibition [2, 17] -18% [at 17.2 µM] | activity, negative = inhibition [3, 17] -2.35% [at 17.2 µM] | Potency [10] > 20.6 µM | Potency [9] > 20.6 µM | Potency [4] | Potency [5] | activity change, negative = inhibition ([6]; at 25.7 µM (top of the series)) -1.23% | outcome [11] | Potency [7] | outcome [12] | activity, negative = inhibition ([13]; parasite line A) -1.02% | activity, negative = inhibition ([13]; parasite line B) -5.91% | Potency (AS120) | Potency (CP238) | Potency (CP250) | Potency (CP262) | Potency (CP265) | Potency (FAB9)
-11.9%: max response [6, 16]
-10.4%: max response [6, 15]

CCN1CCC[C@@H]1CNC(=O)c1cc(S(N)(=O)=O)ccc1OC
inactive: activity change, negative = inhibition [8] 5.34% [at 38 µM] and 0.665% [at 38 µM] | Potency [1] | activity change, negative = inhibition [2, 17] -3.07% [at 38 µM] and -10.9% [at 38 µM] | activity, negative = inhibition [3, 17] 26.6% [at 38 µM] | Potency [10] > 46 µM | Potency [9] > 46 µM | Potency [4] | Potency [5] | outcome [14] | activity change, negative = inhibition ([6]; at 57.5 µM (top of the series)) 3.26%
-11.7%: max response [6, 16]
-12.9%: max response [6, 15]

CC(=O)Oc1cc(OC(C)=O)c2c(c1)OC(c1ccc(OC(C)=O)c(OC(C)=O)c1)C(OC(C)=O)C2 (stereo not given)
0.329% and -6.77%: max response [6, 15]
inactive: activity change, negative = inhibition ([6]; at 57.5 µM (top of the series)) 6.42% and -10.2% | Potency [7]
6.69% and -15%: max response [6, 16]

CN(C)[C@H]1C(=O)C(C(=O)NCN2CCCC2)=C(O)[C@]2(O)C(=O)C3=C(O)c4c(O)cccc4[C@@](C)(O)[C@H]3C[C@@H]12
active: Potency [7] 28.2 µM
-16.5%: max response [6, 16]
inactive: Potency [1] | activity change, negative = inhibition [2, 17] -7.08% [at 17.2 µM] | activity, negative = inhibition [3, 17] 7.95% [at 17.2 µM] | Potency [10] > 20.6 µM | Potency [9] > 20.6 µM | Potency [4] | Potency [5] | activity change, negative = inhibition ([6]; at 25.7 µM (top of the series)) -2.08% | outcome [11] | outcome [12] | activity, negative = inhibition ([13]; parasite line A) -2.6% | activity, negative = inhibition ([13]; parasite line B) 2.5% | Potency (AS120) | Potency (CP238) | Potency (CP250) | Potency (CP262) | Potency (CP265) | Potency (FAB9)
-14%: max response [6, 15]
